# Source: PubChem BioAssay
# Vaccinia Venus: inhibitors of vaccinia virus (Venus reporter). Potency, µM (top dose mostly 36.5 µM), inactives show at the top dose activity change, negative = inhibition, actives largely listed as inhibitors. 330,000 compounds, 0.46% hits. Vaccinia virus Venus reporter expression, fluorescence; calls by dose curve; tested in A549 cells; further: potency means the concentration at half of the fitted maximal effect; nearly all actives have a fitted effect of over 30% in size
# Marburg entry inh: Marburg virus entry inhibition. Marburg virus pseudotyped entry inhibition, cell reporter. Potency, µM (series often up to 37.8 µM), for the others: top-dose activity change, negative = inhibition, hits mostly inhibitors. 300,000 compounds, 1.8% hits; calls by dose curve; tested in HEK293 cells; further: potency means the concentration at half of the fitted maximal effect
# Vaccinia mCherry: vaccinia inhibition (mCherry reporter); AID 720579; Vaccinia virus mCherry reporter infection, fluorescence; Potency, µM (series often up to 36.5 µM), for inactives: at the top dose activity change, negative = inhibition, usual class: inhibitors; 310,000 compounds, 0.63% hits; calls by dose curve; tested in A549 cells; further: potency means the concentration at half of the fitted maximal effect; nearly all actives have a fitted effect of over 35% in size
# FMDV inh: blocks foot and mouth disease virus. FMDV antiviral cell-based qHTS. Potency, µM (series often up to 57.9 µM), for the others: top-dose activity change, negative = inhibition, actives largely listed as inhibitors. 410,000 compounds, 1.2% hits; calls by dose curve; tested in HEK293T cells; further: read-out not given here; potency means the concentration at half of the fitted maximal effect; nearly all actives have a fitted effect of over 45% in size
# Lassa entry inh: inhibitors of Lassa virus binding or cell entry; Lassa virus pseudotype entry inhibition, cell reporter; Potency, µM (highest dose often 37.9 µM), inactives show top-dose activity change, negative = inhibition, actives largely listed as inhibitors; 300,000 compounds, 1.2% hits; AID 540256; calls by dose curve; tested in HEK293 cells; further: potency means the concentration at half of the fitted maximal effect; nearly all actives have a fitted effect of over 50% in size
# HCMV antiviral: blocks human cytomegalovirus replication; AID 1259415; 410,000 compounds, 4.5% hits; activity change, negative = inhibition, % at 57.5 µM; HFF cells, HCMV-luciferase reporter, 72 h; active compounds read low; in the data active means activity change below about -60%; inconclusive means no clear call, values can overlap the other calls; inactive means above about -39%
#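 Inhibition of viral replication was scored as loss of reporter luminescence in HFFs infected with HCMV-luciferase (MOI 1 PFU/cell) for 72 h; compounds tested at 2 doses, normalized to buffer and Salinomycin controls.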
# An asterisk follows results filed as active; i = inactive; ? = inconclusive; . = not tested or not shown; ! = a repeat was not active; [ ] = another dose, or the depositor's remark. This is a sample that favours compounds with a hit; in the whole collection about 6.5% have one here. On the % scale 0 is the no-effect control and ±100 the full control effect.
SMILES,Vaccinia Venus,Marburg entry inh,Vaccinia mCherry,FMDV inh,Lassa entry inh,HCMV antiviral
COc1ccc(Br)cc1CN(C)CC(=O)Nc1cccc(S(N)(=O)=O)c1,-16%,?,-21%,10%,-14%,-39
CCOC(=O)c1cc2c(=O)n3ccccc3nc2n(C(C)C)c1=NC(=O)c1cc2ccccc2o1,10%,0%[46.1 µM],-5%,15%,6%[46.1 µM],9
O=C(CN1CCC(c2nc3ccccc3s2)CC1)N1CCCCC1,-23%,.,-7%,-2%,.,-62*
Cc1ccc(Nc2nc(NCc3ccco3)nc3nccnc23)cc1,-18%,.,-8%,.,.,.
CN1C(=O)c2ccccc2Sc2ccc(NC(=O)Nc3ccccc3F)cc21,-14%,?,-14%,3%,-21%[46.1 µM],-2
Cc1ccc(-n2nc3c(N4CCC(C(=O)NCc5ccc(C)o5)CC4)nnc(C)c3c2C)cc1,.,.,.,-18%,.,-67*
C[C@@H](C1=C(CCN(C)C)Cc2ccccc21)c1ccccn1,.,.,.,-10%,.,.
Cn1nccc1C(=O)NCc1ccc2c(c1)CCN2C(=O)c1ccc(F)cc1,-17%,.,i,-14%,?,-1
CC(=O)Nc1ccc(S(=O)(=O)N(c2cccnc2)S(=O)(=O)c2ccc(NC(C)=O)cc2)cc1,.,?,.,-9%,0.82µM*,-24
CCOC(=O)N1CCN(C(=O)CSCc2nc(-c3ccccc3F)oc2C)CC1,.,?,.,-28%,-6%,-80*
O=c1[nH]c(=O)n([C@@H]2O[C@H](CO)[C@@H](O)[C@H]2O)cc1F,?,.,1.1µM*,.,.,.
CC1(Cc2cc(Cl)ccc2C(F)(F)F)C(=O)Nc2ccc(OC(F)(F)F)cc21 (centres undefined),-26%,.,14%,?,.,.
CN1CCN(C2=C(Cl)C(=O)C(c3cnc(N4CCCCC4)s3)=C(Cl)C2=O)CC1,72%,1%,14%,?,-21%,.
COc1ccc(CCN(C)Cc2ccncc2)cc1OC,.,6%,.,-17%,-4%,0
O=C(NCCc1ccc(Cl)cc1)c1ccc(CS(=O)(=O)c2ccc(Cl)cc2)o1,-14%,.,-18%,-9%,-32%[46.1 µM],-20
CC(C)=CC(O)C/C(C)=C/COc1ccc2ccc(=O)oc2c1 (centres undefined),10µM*,.,10µM*,?,.,12
Nc1nc2c(C(=O)N3CCCC3)nnn2c2ccccc12,.,.,.,.,.,12
CCCCNCCCOc1cccc(Cl)c1Cl,-21%,15µM*,-22%,.,-1%,-22
COc1c(CO)cc(CO)cc(CO)c1=O,.,.,.,-11%,.,.
O=C(N/N=C/c1ccccc1O)C(=O)N1CCCCCC1,-27%,-10%[46.1 µM],7.9µM*,47%,?,8
CN(C)c1ccc(/C=C/c2ccnc3ccccc23)cc1C=O,-10%,.,-24%,.,.,.
COc1cccc(C(=O)C2CCCN(Cc3c(C)n(C)n(-c4ccccc4)c3=O)C2)c1 (centres undefined),.,.,.,-5%,.,-37
CCn1c(SCC(=O)Nc2sc3c(c2C#N)CCCC3)nnc1-c1ccncc1,?,12%[46.1 µM],i,-8%,-16%,58
CCn1c(COc2ccc(=O)n(-c3ccccc3)n2)nnc1SCc1ccc(C)cc1,.,-10%,.,-13%,?,-14
C[C@H]1[C@@H](NS(=O)(=O)c2ccccc2)CC[C@@]23CCCN2C(=O)CCC[C@@H]13,.,.,.,.,.,-16
SMILES,Vaccinia Venus,Marburg entry inh,Vaccinia mCherry,FMDV inh,Lassa entry inh,HCMV antiviral
Cc1ccc(-c2nn(-c3ccccc3)cc2/C=C(\C#N)C(=O)NCc2ccccc2)cc1,-5%,15%,i,-12%,?,2
ClC1=C(Cl)[C@]2(Cl)[C@@H]3[C@H]4C[C@H]([C@@H]5O[C@H]45)[C@@H]3[C@@]1(Cl)C2(Cl)Cl,0%,.,i,-29%,.,.
O=C(Nc1ccccc1C(=O)Nc1nnc(C(F)(F)F)s1)c1ccccc1Cl,-47%,?,?,?,?,-103*
O=C(O)c1cccc(N2CCCCS2(=O)=O)c1,-2%,-1%,-6%,-11%,7%,-100*
Cc1[nH]nc2c1C(c1ccccn1)N(c1ccc(Br)cc1)C2=O (centres undefined),.,15%,.,-20%,16%,-66*
CC(C)=CCCC(C)=CCN1C(=O)[C@@]2(CC(C)=CC[C@@H](C)O2)c2c(Br)cccc21,.,0%[14.2 µM],.,.,.,.
Cc1ccc([N+](=O)[O-])c(OCCN2CCCCCC2)c1,.,?,.,-10%,-19%,-78*
C[C@H](CO)N1C[C@H](C)[C@@H](CN(C)C(=O)Nc2ccc3c(c2)OCCO3)OCc2cn(nn2)CCCC1=O,.,.,.,.,.,12
COC(=O)C1=C(C)N=C2S[C@@H](C)C(=O)N2[C@H]1c1cccs1,.,6%,.,.,.,.
CCOc1cc(/C=C/c2ccc3cccc([N+](=O)[O-])c3n2)ccc1OCC(=O)N(C)C,?,?,?,?,.,-109*
COc1cccc(Cn2c(C)c(CNC3CCCCC3)c(C(=O)O)c2C)c1,-11%,25%[46.1 µM],-14%,-7%,?,-102*
COc1cc(C2NC(=O)N(C)C3=C2C(=O)N(c2ccccc2)C3)ccc1O (centres undefined),13%,-27%[46.1 µM],8%,-18%,-17%[46.1 µM],-97*
Cc1cc(N2CCOCC2)n2ncc(-c3ccccc3)c2n1,.,?,.,-64%,2.6µM*,-28
Cc1cc(C(=O)c2ccc(Cl)cc2)c(NC(=O)CCl)s1,-20%,?,?,25µM*,-3%,-23
CCN1CCN(C(=O)c2ccc3c(c2)N(Cc2c(F)cccc2Cl)C(=O)c2ccccc2S3)CC1,-4%[7.34 µM],?,-6%[7.34 µM],-15%,-23%[46.1 µM],-24
COc1ccc(N2CCN(c3oc(Cc4ccccc4)nc3C#N)CC2)cc1,.,?,.,?,5.2µM*,-34
COC(=O)N[C@@H](C=Cc1ccco1)[C@]1(C(=O)OC)CCCC1=O,.,3%[14.2 µM],.,.,.,.
COc1ccc(N2CCN(C(=O)c3ccc(CS(=O)c4cccc(Cl)c4)o3)CC2)cc1 (centres undefined),-28%,.,-12%,?,.,-73*
Cc1ccc(CCNC(=O)CN2C(=O)COc3ccc(S(=O)(=O)N4CCCC4)cc32)cc1,-16%,.,i,-7%,1%[46.1 µM],-87*
Cc1ccc(C)c(CN2CCC(CNC(=O)Nc3ccc(Br)cc3F)CC2)c1,?,4.5µM*,?,?,?,-79*!
O=C(Nc1cccc(Cl)c1)c1cccc(Oc2ccc([N+](=O)[O-])cc2Cl)c1,.,-29%,.,?,-6%,-89*
COc1ccc2[nH]cc(CCN=C(NC(=O)c3ccccc3F)Nc3nc(C)cc(C)n3)c2c1,1%,?,-23%,-12%,?,-66*
C/C(=N\Nc1ccc(S(N)(=O)=O)cc1[N+](=O)[O-])c1ccc2c(c1)OCO2,?,?,-13%,35µM*,-1%,?
